High-throughput results (PubChem BioAssay)
3T3 cytotox = Cytotoxic Profiling in NIH 3T3 Cell Line of Diverse Libraries Using Quantitative High-Throughput Screening. Potency, µM (doses to about 96.7 µM), hits mostly inhibitors. hit rate 4.3% among 94,000. NIH 3T3 viability, CellTiter-Glo ATP luminescence, 48-72 h; further: nearly all actives have a fitted effect of over 55% in size
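Luminescent ATP readout (CellTiter-Glo, 10 min RT) after 48 or 72 hr compound exposure of NIH 3T3 cells seeded at 400 cells/well in 1536-well format; quantitative HTS.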
NPR1 antag = Natriuretic polypeptide receptor (hNpr1) antagonism - Primary qHTS; Potency, µM (doses to about 46.3 µM), usual class: inhibitors; HEK293 hNpr1 GloSensor cGMP, ANP-stimulated luminescence; Atrial natriuretic peptide receptor 1 (Homo sapiens), P16066; hit rate 1.6% among 76,000; calls by dose curve; further: nearly all actives have a fitted effect of over 60% in size
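Compound pre-incubated 30 min at room temperature on GloSensor-loaded HEK293 cells stably carrying hNpr1 and the pGS-40F cGMP biosensor. Stimulation uses hNppA at 0.1 nM final; luminescence is taken at baseline and 20 min post-agonist.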
HEK293 tox = Cytotoxic Profiling in HEK 293 Cell Line of Diverse Libraries Using Quantitative High-Throughput Screening; hit rate 6.6% among 94,000; Potency, µM (titrated, usually from 115 µM), usual class: inhibitors; HEK 293 viability, ATP luminescence (CellTiter-Glo), 48-72 h; AID 1345083, 2018; further: nearly all actives have a fitted effect of over 60% in size
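Luminescence from cellular ATP, measured with CellTiter-Glo, indicates HEK 293 viability. Cells plated at 250 cells/well are treated with compound for 48 or 72 hr at 37 degree Celsius before reagent addition.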
FLuc inh = Firefly luciferase inhibition profiling of diverse chemical library using quantitative high-throughput screening; purified P. pyralis luciferase, luminescence, biochemical; Luciferin 4-monooxygenase (Photinus pyralis), P08659; Potency, µM (titrated, usually from 115 µM), hits mostly inhibitors; hit rate 2.5% among 76,000; further: nearly all actives have a fitted effect of over 65% in size
Target sequence (P08659 whole entry, looked up): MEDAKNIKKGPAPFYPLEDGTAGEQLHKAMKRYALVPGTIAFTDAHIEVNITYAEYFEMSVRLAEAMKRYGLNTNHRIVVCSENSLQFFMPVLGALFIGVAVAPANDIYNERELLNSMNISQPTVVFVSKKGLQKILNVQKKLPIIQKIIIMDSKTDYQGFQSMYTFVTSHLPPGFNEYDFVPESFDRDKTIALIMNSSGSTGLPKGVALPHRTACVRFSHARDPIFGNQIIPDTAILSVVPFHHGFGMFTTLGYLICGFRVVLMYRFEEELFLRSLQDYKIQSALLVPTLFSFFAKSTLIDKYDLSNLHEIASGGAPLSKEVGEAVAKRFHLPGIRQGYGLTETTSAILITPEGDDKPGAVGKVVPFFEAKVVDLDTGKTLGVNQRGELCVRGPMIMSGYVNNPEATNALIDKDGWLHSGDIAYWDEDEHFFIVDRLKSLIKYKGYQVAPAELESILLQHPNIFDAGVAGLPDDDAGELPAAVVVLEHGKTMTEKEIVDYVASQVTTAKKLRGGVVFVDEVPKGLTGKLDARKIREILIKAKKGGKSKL
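Biochemical qHTS: compound (6-point titration) added to 10uM D-luciferin plus 10uM ATP in Tris acetate pH 7.5 buffer with Mg, Tween-20 and BSA, then purified enzyme at 10nM; light output imaged.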
Of the large screens only hits and unclear results are named; the others gave an inactive call. The list is not random: actives were taken first. Their share in the collection is about 11%. Unless noted, the call rests on the fitted dose curve; in most records, active means well fitted curve in the direction sought with a large enough effect; inconclusive means small, poorly fitted or top-dose-only effect, or another doubt; inactive means no such curve, though single readings can be large; an effect the other way counts as inactive or inconclusive.

CCn1cc(S(=O)(=O)N2CCC(OCc3noc(C4CCCO4)n3)CC2)cn1 (centres undefined)	none (no result: NPR1 antag, FLuc inh)
COc1cccc(Cn2c(=O)c3ccnn3c3ccc(C(=O)NCCCN(C)C)cc32)c1	3T3 cytotox 35µM, HEK293 tox 40µM
O=C1N(CC2CC2)CCOC12CCN([S+](=O)([O-])c1ccccc1)CC2	3T3 cytotox inconclusive
COc1ccc(NC(=O)O[C@@H]2CO[C@H]3[C@@H]2OC[C@@H]3Nc2nccc(-c3cccc(F)c3)n2)cc1	3T3 cytotox inconclusive
CN1c2cc(C(=O)N3CCN(c4ccccc4)CC3)ccc2C(=O)N2CCCCCC21 (centres undefined)	3T3 cytotox inconclusive, HEK293 tox inconclusive
Cc1cc(C)nc(CNC(=O)c2ccc3nc(-c4ccc(F)cc4)cn3c2)n1	none
CC(C)n1cnnc1-c1nn(C)c2c1CN(C(=O)CCc1ccccc1)CC2	none (no result: NPR1 antag, FLuc inh)
COc1ccc(-c2cn(C)c(=O)n3cc(COc4ccc(Cl)cc4)nc23)c(C)c1	3T3 cytotox 10µM, HEK293 tox inconclusive
CC1CCC2(CC1)OCC(C(=O)NCc1ccccc1)N2C(=O)c1ccc(Cl)c(Cl)c1 (centres undefined)	3T3 cytotox 20µM, HEK293 tox inconclusive
C#CCNC(=O)[C@@H]1Cc2cn(Cc3ccncc3)c3cccc(c23)[C@H](CC(C)C)N1	3T3 cytotox 89µM, HEK293 tox 45µM
COc1cccc(N2C(=O)NC(=NC3CCCCC3)C23CCN([S+](=O)([O-])c2cccc(OC)c2)C3)c1 (centres undefined)	none
COC(=O)C1=C(C)N=C2SC=C(CC(=O)N(C)Cc3ccco3)N2C1c1cccc(Cl)c1 (centres undefined)	3T3 cytotox inconclusive, NPR1 antag inconclusive, HEK293 tox 25µM
CC(=O)NC1(C)CCCN(Cc2cc(-c3cccc(N(C)C)c3)cs2)C1 (centres undefined)	3T3 cytotox inconclusive, HEK293 tox 63µM, FLuc inh 71µM
CCc1cccc(NC(=O)c2ccc3c(c2)N(C)C2CCCCN2C3=O)c1 (centres undefined)	3T3 cytotox inconclusive, HEK293 tox inconclusive, FLuc inh inconclusive
C#CCN[C@H]1C[C@@H]2c3[nH]c4ccccc4c3C[C@@H](C(=O)OC)N2[C@H](c2ccc(F)cc2)C1	3T3 cytotox inconclusive, HEK293 tox 28µM
COc1cccc(C(=O)N2CCC(N3C[C@H](O)C[C@H]3C(=O)Nc3cccc(C)c3)CC2)c1	none
CN1CCC(C2CCN(S(=O)(=O)c3cc(F)ccc3F)C2)CC1 (centres undefined)	none
Cc1ccccc1C(=O)N1CCN(c2ccc3nnc(-c4ccccc4)n3n2)CC1	3T3 cytotox inconclusive (no result: NPR1 antag, FLuc inh)
O=C(C[C@H]1NC(=O)c2ccccc2NC1=O)Nc1cccc(C(F)(F)F)c1	3T3 cytotox inconclusive, HEK293 tox 45µM
CCn1nccc1C(=O)N1CCC(c2noc(COc3ccc(F)cc3)n2)C1 (centres undefined)	3T3 cytotox inconclusive, HEK293 tox 44.7µM
CCOc1cc(-c2noc(-c3ncn4c3COC(c3ccc(F)cc3)C4)n2)ccc1OC (centres undefined)	3T3 cytotox 25µM, HEK293 tox 22µM
Cc1ccc(C2Cn3nnc(C(=O)N4CCC(C(=O)Nc5cccc(Cl)c5)CC4)c3CO2)cc1 (centres undefined)	3T3 cytotox inconclusive, HEK293 tox 40µM, FLuc inh 28µM
COc1ccc(-c2cc(N3CCC(NC(=O)c4ccc5cc[nH]c5c4)CC3)n[nH]2)cc1	3T3 cytotox 40µM, HEK293 tox inconclusive
Cc1ccc(C(=O)N2CCC3(CC2)N=C(c2cccc(Br)c2)NO3)cc1C	3T3 cytotox inconclusive, HEK293 tox inconclusive
COc1cccc(Nc2cc(CN3CCC(C)(NC(C)=O)CC3)cc(OC)c2)c1	3T3 cytotox 100µM, HEK293 tox 112µM
COc1ccnc(N2CC[C@H](c3nnc(-c4ccc(C)cc4)o3)C2)n1	3T3 cytotox inconclusive, HEK293 tox 100µM, FLuc inh inconclusive
Cc1noc2c(N3CC[S+](=O)([O-])CC3)cc(-c3ccccc3)nc12	3T3 cytotox inconclusive
O=C1CN(Cc2ccc(-c3ccsc3)cc2)CCN1c1cc(Cl)ncn1	3T3 cytotox inconclusive, NPR1 antag inconclusive, HEK293 tox 35µM
CC(C)(C)CNc1cc(Cl)nc2ccnn12	HEK293 tox inconclusive
c1ccc(Nc2cc3c(cn2)CN(Cc2ncc[nH]2)CCN3)cc1	3T3 cytotox inconclusive, HEK293 tox inconclusive, FLuc inh 18µM
O=C(NC1C=CS(=O)(=O)C1)c1ccc2nc(-c3ccc(F)cc3)cn2c1 (centres undefined)	3T3 cytotox inconclusive, HEK293 tox 45µM, FLuc inh 40µM
O=C(NC1CC1)C1COC2(CCN(C(=O)c3ccc(F)cc3)CC2)N1C(=O)c1cccc(F)c1 (centres undefined)	3T3 cytotox inconclusive
CC1(C)[C@H](Cc2cc(-c3ccc(F)cc3)on2)C[C@@H]1NCc1cccnc1	3T3 cytotox inconclusive, NPR1 antag 11µM, HEK293 tox inconclusive, FLuc inh inconclusive
O=C(NCc1ccc(Cl)cc1)c1cc2n(n1)CC(c1ccc(Cl)cc1)OC2 (centres undefined)	3T3 cytotox 35µM, NPR1 antag inconclusive, HEK293 tox inconclusive
Cc1ccc(CNC[C@H]2Cn3cc(-c4ccccc4)nc3CO2)cc1	3T3 cytotox inconclusive, HEK293 tox inconclusive
CCc1nc2c(c(-c3ccc(O)cc3)n1)CN(Cc1ccc(C)cc1)CC2	HEK293 tox inconclusive
Cc1ccc(C2=NC3(CCN(C(=O)c4ccccc4Cl)CC3)ON2)cc1	NPR1 antag inconclusive, FLuc inh 32µM
COc1cc(CN2CCC(C)(NC(C)=O)CC2)cc(NCc2ccccc2)c1	HEK293 tox inconclusive
CC(C)CC(=O)N1C[C@H](C(N)=O)[C@H]2c3ccccc3N(C)C(=O)[C@]21C	HEK293 tox inconclusive (no result: NPR1 antag, FLuc inh)
COCC(=O)N1CCCC1C(=O)N1CCC(N2CCOCC2=O)CC1 (centres undefined)	none (no result: NPR1 antag, FLuc inh)
CCC1Oc2ccc(NC(=O)c3ccccc3F)cc2CN(Cc2ccc3c(c2)OCO3)C1=O (centres undefined)	3T3 cytotox inconclusive, HEK293 tox inconclusive
COc1ccc(-n2c(=O)c3c(n2Cc2ccccc2)CN(C(=O)COc2ccccc2)CC3)cc1	3T3 cytotox 40µM
O=C(N[C@H]1CCN2C(=O)c3cc(/C=C/c4ccccc4)ccc3NC(=O)[C@H]12)c1cnccn1	HEK293 tox inconclusive, FLuc inh inconclusive
CCCCOC(=O)N1C[C@@H](CO)[C@@H]2Oc3c(C)cccc3[C@@H]21	3T3 cytotox 40µM, HEK293 tox inconclusive (no result: NPR1 antag, FLuc inh)
COc1ccccc1-c1cn2c(n1)CO[C@@H](CNC(=O)c1ccc(Cl)cc1)C2	3T3 cytotox inconclusive, HEK293 tox 100µM
O=C(NCC1Cn2cccc2CN1Cc1ccccc1)c1ccc2cc[nH]c2c1 (centres undefined)	3T3 cytotox inconclusive, HEK293 tox 79µM
